Source: PubChem BioAssay (several laboratories)
Compounds with a hit are over-represented: about 3.2% of the library has one in this group of screens.
CendR NRP1 mod – alters CendR peptide binding to human NRP-1; FAM-RPARPAR peptide binding to NRP-1, fluorescence polarization; inhibition, % at 25 µM; actives 0.85% (n = 360,000); AID 602438;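 active means inhibition or corrected inhibition above about 18%, plus a signal ratio from 0.5 to 1.5, limit read from the data, passing the limit was not always enough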
SKN-1 block – blocks SKN-1 activity in C. elegans; C. elegans VP596 Pgst-4::GFP/RFP ratio, acrylamide-induced, 24 h; inhibition, % at 21.8 µM; actives 0.49% (n = 360,000); AID 624304;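 active means interference check ratio from 0.5 to 1.5 plus GFP to RFP signal ratio inhibition reaching or exceeding a fixed threshold, cut at about 30% in these data, passing the limit was not always enough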
MEKK2 mut-MEK5 – signal of MEK5 binding to mutant human MEKK2 PB1 domain. percent response, % at 10 µM. actives 0.35% (n = 290,000). bead flow cytometry, Alexa488-MEK5 binding to MEKK2 mutant; in the data active means percent response above about 24%, passing the limit was not always enough
MEKK3 PB1 HTS – raises or lowers MEK5 binding to the human MEKK3 PB1 domain; actives 1.4% (n = 290,000); AID 1529; Q99759; bead-based flow cytometry, Alexa488-MEK5 binding to MEKK3; actives lie on both sides; 0 = blocked by unlabeled MEK5, 100 = vehicle; binding response (% of control), % at 10 µM;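 active means binding response more than 3 SD above or below the average of its plate-row segment, actives on both sides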;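 further: Alexa488 bead fluorescence after subtracting the streptavidin-only scavenger bead signal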
MEKK2wt PB1 HTS – raises or lowers MEK5 binding to wildtype human MEKK2 PB1 domain. actives 1.1% (n = 290,000). binding response (% of control), % at 10 µM. bead flow cytometry, Alexa488-MEK5 binding to MEKK2 WT; actives lie on both sides; in the data active means binding response below about 67% or above about 130%
A number is an active result; - = inactive; . = not tested or not shown; [ ] = dose if it differs, or a comment.

SMILES	CendR NRP1 mod	SKN-1 block	MEKK2 mut-MEK5	MEKK3 PB1 HTS	MEKK2wt PB1 HTS
CCOC(=O)C1=C(CSc2nc(-c3ccccc3)ccc2C#N)OC(N)=C(C#N)C1c1ccc(OC)cc1 (stereo not drawn)	-	43.2	-	-	-
COc1ccc(F)cc1-c1cc(C(=O)NCc2ccc(C(F)(F)F)cc2)[nH]n1	-	-	.	.	.
CN(C)c1ccc(C(=O)OCc2cc(=O)n3ccsc3n2)cc1	23	-	.	.	.
CCCCCc1ccc(OCCCC[n+]2cccc(C)c2)c(CCCCC)c1	-	-	-	-	-
COc1ccc(NC(C)C(=O)N/N=C/c2ccccc2OCc2ccc(Br)cc2)cc1 (stereo not drawn)	22	-	-	-	-
CC(CNC(=O)CCC(=O)N1CCOc2ccccc21)c1ccccc1 (stereo not drawn)	-	-	-	-	-
Cc1c(Cl)c(-c2n[nH]c(=S)n2-c2ccc(F)cc2)nn1C	-	30	-	-	-
NC1=CC(=O)C(=O)c2ccccc21	29	-	.	.	.
Cn1cc(CN2CCCC(C(=O)Nc3cccc(-c4cc5ccccc5[nH]4)c3)C2)cn1 (stereo not drawn)	-	-	30	-	175
CC(C)Oc1ccc(S(=O)(=O)N2CCOCC2)cc1NC(=O)CSC(=S)N1CCCC1	-	-	.	.	.
CCCCn1c(N)c(N(CCOC)C(=O)c2ccc(-n3c(C)ccc3C)cc2)c(=O)[nH]c1=O	-	-	.	.	.
CC(Oc1cccc(Cl)c1)C(=O)Nc1ccccc1N1CCCCC1 (stereo not drawn)	27.8	-	.	.	.
Cc1ccc(SCC(=O)OC(C)C(=O)NCc2ccccc2)cc1 (stereo not drawn)	-	-	.	.	.
Cn1c(=O)c2c(nc(CN3CCOCC3)n2CCN2CCOCC2)n(C)c1=O	26.8	-	-	-	-
COc1ccc(/C=N\NS(=O)(=O)c2ccc(Br)cc2)cc1COc1ccccc1[N+](=O)[O-]	-	-	-	-	-
C=CC[C@H](CC(=O)NCCO)C(=O)NC[C@@H](OC(=O)[C@H](CC=C)CC(=O)OC(C)(C)C)c1ccccc1	-	-	.	.	.
N#CCCN(C(=O)COC(=O)c1ccc2c(=O)n3c(nc2c1)CCC3)c1ccccc1	-	-	-	-	-
CCc1nc2ccc(C(=O)Nc3cc(-c4ccccc4)ccc3OC)cn2c1N(C)Cc1nccs1	-	-	.	.	.
CCC1=Nc2cc(C(=O)NCCCN3CCOCC3)ccc2Sc2ccccc21	-	-	-	-	-
O=C(/C=C/c1ccccc1)Nc1ccc(CN2CCOCC2)cc1	-	65	-	-	-
Cc1ccc(S(=O)(=O)N2CCOCC2)cc1NC(=O)COC(=O)Cc1ccc(Cl)cc1	-	-	.	.	.
O=C1c2ccccc2-c2c1cccc2C(=O)N1CCCCCC1	-	-	-	-	-
O=C(COC(=O)CCc1ccc(S(=O)(=O)N2CCOCC2)cc1)Nc1ncc(C(F)(F)F)cc1Cl	-	-	-	-	-
COc1ccc(-c2csc(C(O)c3ccc(F)c(OC)c3)n2)cc1 (stereo not drawn)	-	-	.	.	.
Cc1cccc(N(C(=O)Nc2ccccc2)C2=NCC(C)S2)c1 (stereo not drawn)	-	-	-	-	-
SMILES	CendR NRP1 mod	SKN-1 block	MEKK2 mut-MEK5	MEKK3 PB1 HTS	MEKK2wt PB1 HTS
O=C(NCCCn1ccnc1)c1ccc(Cl)c(S(=O)(=O)N2CCOCC2)c1	35	-	-	-	-
Cc1ccc(C2=NN(S(=O)(=O)c3ccccc3)C(c3ccco3)C2)cc1 (stereo not drawn)	-	-	.	.	.
O=C(c1ccccc1)c1ccc(OCC(O)CN2CCN(S(=O)(=O)N3CCCCC3)CC2)cc1 (stereo not drawn)	-	-	-	-	-
CCOC(=O)N1CCN(C(=O)COC(=O)c2oc3ccc(OC)cc3c2C)CC1	23	-	-	-	-
CC(=O)NS(=O)(=O)c1ccc(N=NN2CCOCC2)cc1	27	-	-	-	-
O=C(Nc1ccc(-c2ccc(N3CCCCC3)nn2)cc1)c1ccco1	-	-	.	.	.
COc1cccc(C2c3[nH]c4ccccc4c3CCN2C(=O)c2ccccc2F)c1OC (stereo not drawn)	-	-	-	-	-
C#CCOCCOCCOCCNc1nc(N2CCN(C(=O)[C@H](CCCCN)n3cc(CN)nn3)CC2)nc(N2CCN(C(=O)[C@H](CC(N)=O)n3cc(C(N)[C@H](C)CC)nn3)CC2)n1 (stereo partly drawn)	-	-	.	.	.
Fc1cccc(F)c1/C=C/c1ccc2ccccc2n1	-	50.7	-	-	-
COc1ccc(C)cc1N(CC(=O)N1CCc2ccccc2C1)S(C)(=O)=O	26.5	-	-	-	-
N#C/C(=C\c1cccnc1)c1ccccn1	-	-	-	-	-
COc1ccc(N2C(=NC(=O)C(C)Oc3ccccc3)SC3CS(=O)(=O)CC32)cc1 (stereo not drawn)	28	-	-	-	-
Cc1cc2cc(CN3C(=O)c4ccccc4C3=O)ccc2n1C	-	46	-	-	-
Cc1ccc(-c2[nH]ncc2/C=C(\C#N)C(=O)NC2CCCCC2)cc1	-	59	-	-	-
O=C(Nc1nccs1)c1ccc2ccccc2n1	-	57.0	-	-	-
CSCC[C@H](N)C(=O)N1CCC(C(=O)N[C@@H](Cc2c[nH]c3ccccc23)C(=O)O)CC1	-	36	-	-	-
COc1ccc(/C=C/c2nc3sc4c(c3c(=O)o2)CCC4)cc1	-	-	-	-	-
CC(=O)CSc1nnc(-c2ccc(S(=O)(=O)N3CCOCC3)cc2)n1C	-	-	-	-	-
C=CCOc1ccccc1CN1CCCCCC1	-	-	-	-	-
COC(=O)N/N=C/c1cc(Cl)c(OCc2ccccc2F)c(OC)c1	-	-	-	-	-
Cc1ccccc1-c1cnc2c(c1)C(=O)N([C@@H](C)CO)C[C@@H](C)[C@H](CN(C)Cc1ccccc1F)O2	-	-	.	.	.
CC1CN(C(=S)Nc2ccc(F)cc2F)CC(C)O1 (stereo not drawn)	25.9	-	-	-	-
COc1ccc2sc(N(CCCN(C)C)C(=O)c3ccc(S(=O)(=O)N4CCc5ccccc5C4)cc3)nc2c1	-	-	.	.	.
Cc1cc(C(=O)Nc2ccccc2)c2ccccc2n1	-	-	-	-	-
CC(C)NC(=O)N(C)C[C@H]1Oc2ccc(NC(=O)Nc3ccc4c(c3)OCO4)cc2C(=O)N([C@H](C)CO)C[C@@H]1C	29	-	.	.	.
SMILES	CendR NRP1 mod	SKN-1 block	MEKK2 mut-MEK5	MEKK3 PB1 HTS	MEKK2wt PB1 HTS
CN1c2ccccc2C(C)(C)C12CC(c1cccc(S(=O)(=O)N3CCCC3)c1)=NO2 (stereo not drawn)	-	-	-	-	-
O=C(Nc1cc2nn(-c3ccccc3)nc2cc1Cl)c1ccco1	-	45.1	-	-	-
CN(C(=O)OC(C)(C)C)c1ccc(-c2nc3ccccc3s2)cc1	-	43	-	-	-
Cc1onc(-c2c(F)cccc2Cl)c1C(=O)Nc1nnc(C(F)(F)F)s1	-	-	-	-	-
O=C(NCc1nc2ccccc2[nH]1)C1=C[C@@H](C2CCCCC2)C[C@@H](OCc2ccc(CO)cc2)O1	-	-	-	-	-
COc1cc(Cn2nnc3ccccc32)cc(Br)c1O	23	-	-	-	-
Cc1cc2cc(CNC(=O)NC3CCCCC3)ccc2n1C	-	-	-	-	-
